Results filed as inconclusive are left out. Values without a mark were called inactive. Calls of active or inactive are those of the source. Calls come from the whole dose curve; as a rule, active = well fitted activation curve with a large enough effect; inconclusive = small, poorly fitted or top-dose-only effect; inactive = no such curve, though single readings can be large or run the other way.
The compounds below were run against Cellular tumor antigen p53 (Homo sapiens) (UniProt P04637) (assay: Primary qHTS for small molecule compounds that upregulate eGFP-tagged delta133p53alpha (in N-terminal) cells. (AID 2060322; note: nearly all actives have a fitted effect of over 75% in size;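 for activation: series mostly up to about 56 µM; 0% = DMSO vehicle and 100% = reference activator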)). Settings: NCI-H358 eGFP-delta133p53alpha fluorescence, 24 h; activation: hits give high values.
Chain of Cellular tumor antigen p53 (Homo sapiens) (P04637 whole entry, looked up): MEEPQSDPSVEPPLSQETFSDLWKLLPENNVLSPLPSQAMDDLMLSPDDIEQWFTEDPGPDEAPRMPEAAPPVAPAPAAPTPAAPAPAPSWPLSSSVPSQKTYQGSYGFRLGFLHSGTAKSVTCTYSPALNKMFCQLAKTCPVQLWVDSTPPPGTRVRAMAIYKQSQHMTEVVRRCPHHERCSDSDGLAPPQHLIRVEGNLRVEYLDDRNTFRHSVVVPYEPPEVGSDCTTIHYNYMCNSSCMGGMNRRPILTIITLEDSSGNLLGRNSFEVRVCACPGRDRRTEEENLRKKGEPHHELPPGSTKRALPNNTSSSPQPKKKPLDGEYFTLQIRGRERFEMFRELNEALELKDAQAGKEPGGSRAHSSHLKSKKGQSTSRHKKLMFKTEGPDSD
In short: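 NCI-H358 cells pre-induced 24 h with 10 ng/ml doxycycline to express N-terminal eGFP-delta133p53alpha, then dosed 24 h at 37C without doxycycline; fixed, Hoechst-stained, GFP intensity by laser scanning cytometry, normalized to DMSO (0%) and 57.5 uM 5-azacytidine (100%).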
Potency is the fitted concentration of half-maximal effect.

SMILES | activation | Potency
COc1cc(/C=C/C(=O)O[C@H]2[C@H](O)[C@@H](CO)O[C@@]2(CO)O[C@H]2O[C@H](CO)[C@@H](O)[C@H](O)[C@H]2O)cc(OC)c1O | -32.8% | 
CC1CCC2C(C(=O)O)=CC3(O)CC(C)(C)CC123 (stereo not given) | -22.3% | 
CNS(=O)(=O)c1ccccc1Nc1nc(Nc2ccc(N3CCN(C)CC3)cc2OC)ncc1Br |  | 9.53 µM (active)
COc1cc2c(cc1O)C1(Cc3ccc4c(c3C1=O)OCO4)N(C)CC2 (stereo not given) | -7.63% | 
COc1cc([C@@H]2Oc3c(OC)cc(CCCO)cc3[C@@H]2CO[C@@H]2O[C@H](CO)[C@@H](O)[C@H](O)[C@H]2O)ccc1O | -9.16% | 
C/C=C1/[C@H](O[C@@H]2O[C@H](CO)[C@@H](O)[C@H](O)[C@H]2O)OC=C(C(=O)OC)[C@H]1CC(=O)OCCc1ccc(OC(=O)C[C@@H]2C(C(=O)OC)=CO[C@@H](O[C@@H]3O[C@H](CO)[C@@H](O)[C@H](O)[C@H]3O)/C2=C/C)cc1 | -7.14% | 
COC(=O)C1=CO[C@@H](O[C@@H]2O[C@H](CO)[C@@H](O)[C@H](O)[C@H]2O)[C@@H]2[C@@H](C)[C@@H](O)C[C@H]12 | -11.5% | 
CC1(C)CC[C@]2(CO[C@@H]3O[C@H](CO)[C@@H](O)[C@H](O)[C@H]3O)[C@@H](O)C[C@]3(C)C(=CCC4[C@@]5(C)CC[C@H](O[C@@H]6O[C@H](CO[C@@H]7O[C@H](CO[C@@H]8OC[C@@H](O)[C@H](O)[C@H]8O)[C@@H](O)[C@H](O)[C@H]7O)[C@@H](O)[C@H](O)[C@H]6O)C(C)(C)C5CC[C@]43C)[C@@H]2C1 (stereo not given in full) | -2.68% | 
CC(C/C=C/C(C)(C)O)C1CCC(C)(O)C(O)C1 (stereo not given) | -11.5% | 
C[C@@H]1O[C@@H](O[C@H]2[C@H](O[C@H]3[C@H](O[C@H]4CC[C@@]5(C)C(CC[C@]6(C)C5CC=C5[C@@H]7CC(C)(C(=O)O)C[C@@H](O)[C@]7(C)CC[C@]56C)[C@@]4(C)CO)O[C@H](C(=O)O)[C@@H](O)[C@@H]3O)O[C@H](CO)[C@H](O)[C@@H]2O)[C@H](O)[C@H](O)[C@H]1O (stereo not given in full) | -0.893% | 
COc1cc(C2Oc3c(OC)cc(/C=C/C(=O)OC4CC(O)(C(=O)O)CC(O)C4O)cc3C2CO)ccc1O (stereo not given) | -32.8% | 
CC(=O)N[C@H]1[C@H](O[C@H]2CC[C@@]3(C)C(CC[C@]4(C)C3CC=C3C5CC(C)(C)CC[C@]5(C(=O)O)[C@H](O[C@@H]5O[C@H](CO)[C@@H](O)[C@H](O)[C@H]5O)C[C@]34C)C2(C)C)O[C@H](CO[C@@H]2OC[C@H](O)[C@H](O)[C@H]2O[C@@H]2OC[C@@H](O)[C@H](O)[C@H]2O)[C@@H](O)[C@@H]1O (stereo not given in full) | -9.16% | 
C=C1CC[C@@H]2[C@](C)(CO[C@@H]3O[C@H](CO)[C@@H](O)[C@H](O)[C@H]3O)CCC[C@@]2(C)[C@@H]1CCC1=CCOC1=O | 10.7% | 
OC[C@H]1O[C@@H](OC/C=C/c2ccc(O)cc2)[C@H](O)[C@@H](O)[C@@H]1O | 12.5% | 
COC(=O)C1=CO[C@@H](O[C@@H]2O[C@H](CO[C@@H]3O[C@H](COC(=O)/C=C/c4ccc(O)cc4)[C@@H](O)[C@H](O)[C@H]3O)[C@@H](O)[C@H](O)[C@H]2O)[C@@H]2C(CO)=CC[C@H]12 | -3.05% | 
COc1cc2c(cc1O)C1(Cc3ccc4c(c3C1O)OCO4)[N+](C)([O-])CC2 (stereo not given) | -8.04% | 
CC[C@@H](Nc1c(Nc2cccc(C(=O)N(C)C)c2O)c(=O)c1=O)c1ccc(C)o1 | -1.43% | 
O=C(c1ccc(C#Cc2cccc(F)c2)cn1)N1CC2CC2C1 (stereo not given) | -1% | 
C#CCCCn1cc(-c2cccc3c2N[C@@H](C)CC(=O)N3)cn1 | -18.8% | 
N#Cc1cc(F)cc(-c2nc(-c3ccccn3)no2)c1 | -12.4% | 

SMILES | activation | Potency
COc1cc(C(=O)O)ccc1OC1OC(CO)C(O)C(O)C1O (stereo not given) | 10.7% | 
O=C(O)/C=C/c1cc2c(cc1O[C@@H]1O[C@H](CO)[C@@H](O)[C@H](O)[C@H]1O)OCO2 | 9.92% | 
CC(CCc1ccc(O)cc1)O[C@@H]1O[C@H](CO[C@@H]2OC(CO)[C@H](O)[C@H]2O)[C@@H](O)[C@H](O)[C@H]1O (stereo not given in full) | -13.7% | 
CC(C)n1nc(C#Cc2ccccc2)c2c(N)ncnc21 | 25% | 
C=C1CCC2(C(=O)OC3OC(CO)C(O)C(O)C3O)CCC3(C)C(=CCC4C5(C)CCC(OC6OC(CO)C(OC7OC(C)C(O)C(O)C7O)C(OC7OCC(O)C(O)C7O)C6O)C(C)(C)C5CCC43C)C2C1 (stereo not given) | 14.3% | 
COc1cc(/C=C/C(=O)OC(C)(C)C(OC2OC(CO)C(O)C(O)C2O)C(=O)OCc2ccc(OC3OC(CO)C(O)C(O)C3O)cc2)ccc1O (stereo not given) | 13.7% | 
COc1ccc(/C=C/C(=O)N2CCCC2)cc1 | 2.68% | 
COc1cc(C(CO)C(OC2OC(CO)C(O)C(O)C2O)c2ccc(O)c(OC)c2)ccc1O (stereo not given) | 20.5% | 
C/C=C/C1=CC2=C(CO1)C(=O)[C@](C)(O)[C@H](OC(=O)c1c(O)cc(OC)c(O)c1C)C2 | 3.82% | 
COc1ccc(-c2ccc3c(N4CCOCC4C)nc(N4CCOCC4C)nc3n2)cc1CO (stereo not given) | 7.14% | 
CC1=CC2C(CC1OC1OC(CO)C(O)C(O)C1O)C(C)CC(=O)C2C(C)C (stereo not given) | 4.58% | 
CC(C)CC1NC(=O)C2CC3(O)c4ccccc4NC3N2C1=O (stereo not given) | -9.92% | 
CC(=O)N1CCc2ccc(O)c(OC3OC(COC4OCC(O)(CO)C4O)C(O)C(O)C3O)c2C1Cc1ccc(O)cc1 (stereo not given) | -0.763% | 
C/C=C1/CC2C(=O)Nc3cc(O)c(OC)cc3C(=O)N2C1 (stereo not given) | -3.57% | 
COC(=O)c1c(CC=C(C)C)c(OC2OC(CO)C(O)C(O)C2O)c2ccccc2c1OC1OC(CO)C(O)C(O)C1O (stereo not given) | 20.6% | 
C[C@@H]1C[C@H]2OC(=O)[C@@]3(C)CCC[C@](C)(C23)[C@@]1(O)CCC1=CC(=O)OC1O (stereo not given in full) | 9.16% | 
C[C@@H]1O[C@@H](O[C@H]2[C@H](OC(C#N)c3ccc(O)cc3)O[C@H](CO)[C@@H](O)[C@@H]2O)[C@H](O)[C@H](O)[C@H]1O (stereo not given in full) | -19.8% | 
CC(C)(O)/C=C/C1=CC(=O)[C@@](C)(O)C[C@H]1O | -8.4% | 
N#CC(CCCN1CCN(/N=C/c2cccnc2)CC1)(c1ccccc1)c1ccccc1 | -7.16% | 
CC1CC=C2C1CC1(O)C(=O)CC2(C)C1(C)CO (stereo not given) | 3.82% | 
